# Data published in PubChem BioAssay (NCI).
# The panel holds about 83,000 compounds, 20% with a hit somewhere; the sample as a whole holds those more often.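 Single-dose data. Exposure time 48 hours. Values below 10 considered active.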 The source made the active and inactive calls.
# Tested on: NCI/ADR-RES ovarian
# Test: NCI-60 one-dose screen, 48 h (100 = growth as untreated, 0 = no growth, -100 = all killed)
# Settings: 10 µM unless noted
# Experimental: Growth inhibition of the NCI/ADR-RES human […] tumor cell line is measured as a screen for anti-cancer activity. Cells are grown in 96 well plates and exposed to the test compound for 48 hours. Compounds are tested at a single concentration, which is 10^-5 M for most compounds. The reported endpoint is percent growth (GI% or GIPRCNT), where numbers from 0 - 100% represent growth inhibition, and numbers from -100% - 0 represent cell death. For example, a value of 40 represents 60% growth inhibition. A value of 0 means no net growth occurred over the course of the experiment. A value of -40 indicates 40% of cells at the beginning of the experiment died by the end of the experiment. A value of -100 means all cells are dead at the end of the experiment.
# NCI-60 Human Tumor Cell Lines Screen was performed using the standard one-dose NCI protocol, which is described in more detail at https://dtp.cancer.gov/discovery_development/nci-60/default.htm.
# Compounds with GIPRCNT values below 10 were considered active. Activity score was based on GIPRCNT using the following formula: […]
# Score is 0 for GIPRCNT values of 100 or above, 50 for GIPRCNT values of 0, and 100 for GIPRCNT values of -100.
row,SMILES,growth
1,Cc1cc(C)c(S(=O)(=O)Oc2ccccc2[N+](=O)[O-])c(C)c1,8.3% (active)
2,Nc1nc(Nc2ccccc2SSc2ccccc2Nc2nc(N)nc(-c3ccc(C(F)(F)F)cc3)n2)nc(-c2ccc(C(F)(F)F)cc2)n1,56.4% (inactive)
3,O=S(=O)(NCCNc1nccc(-c2c(-c3cccc(F)c3)nc3sccn23)n1)c1ccc(Cl)cc1,67.7% (inactive)
4,CCCN1[C@@H]2CC[C@H]1/C(=C\c1ccc(OC)c(OC)c1)C(=O)/C2=C/c1ccc(OC)c(OC)c1,42% (inactive)
5,CCOC(=O)c1cc(C#N)n2ccc3ccccc3c12,102% (inactive)
6,CC(=O)Nc1ccc(-n2cnc3cc(-c4ccc(OCCN5CCCCC5)cc4)ccc32)cc1,97.2% (inactive)
7,O=C1c2c(c3c4cccc(F)c4[nH]c3c3ccc4ccccc4c23)C(=O)N1O,64.2% (inactive)
8,COc1ccc(C(C)=O)c(OC)c1,108% (inactive)
9,O=Cc1cc2ccccc2nc1Oc1ccc(C(F)(F)F)cc1,92.9% (inactive)
10,Cc1nn(-c2ccccc2)c(Cl)c1/C=C/C(=O)c1ccc(F)cc1,93.2% (inactive)
11,O=C(O)c1ccc2c(c1)C(=O)N(Cc1ccccc1)C2=O,98% (inactive)
12,NS(=O)(=O)c1ccc(CCn2c(SCC(=O)c3ccc(Cl)cc3)nc3ccccc3c2=O)cc1,98.6% (inactive)
13,Cc1nn(-c2ccccc2)c(Oc2c(Cl)cccc2Cl)c1/C=N/N=c1\sc2ccccc2n1C,56.1% (inactive)
14,C=C1C(=O)O[C@H]2[C@H]1CC/C(CNC(=O)/C=C/c1cccc(OC)c1)=C\CC[C@@]1(C)O[C@@H]21,82.6% (inactive)
15,N#Cc1cc(-c2nc3ccccc3s2)c(=O)n(NS(=O)(=O)c2ccccc2)c1N,105% (inactive)
16,Brc1ccc2[nH]cc(-c3cncn3CCc3ccccc3)c2c1,49.6% (inactive)
17,N#C/C(=C\c1ccc(Cl)cc1)n1nnc2cc(F)c(F)cc21,17.6% (inactive)
18,COc1cc(/C=N/NC(=O)c2cnn3c2NC(c2ccccc2)C3)ccc1Oc1ccccc1 (stereo not given),41.3% (inactive)
19,C=C1C(=O)O[C@H]2[C@H]1CC/C(CNS(=O)(=O)c1cccc3ccccc13)=C\CC[C@@]1(C)O[C@@H]21,74.3% (inactive)
20,CCNC(=O)Oc1ccc(/C(=C(\C)c2ccccc2)c2ccc(OCCCN(C)C)cc2)cc1,81.6% (inactive)

row,SMILES,growth
1,CNC(=O)c1cc(Cn2nc(C)c(NC(=O)Nc3ccc(Cl)c(C(F)(F)F)c3)c2C)ccn1,98.8% (inactive)
2,Cn1ccc2c1CC1CN(Cc3ccco3)C(=O)C1C2C(=O)O (stereo not given),99% (inactive)
3,CCOC(=O)c1nc2c3ccccc3ccn2c1C(=O)OCC,96% (inactive)
4,Cn1ccnc1C(=O)/C=C/c1ccc(CC(=O)NC2CCCCC2)cc1,75.9% (inactive)
5,CCOC(=O)c1cc(C(=O)c2ccc(Br)cc2)n2ccc(/C=C/c3cc[n+](CC(=O)c4ccc(OC)cc4)cc3)cc12,87.5% (inactive)
6,Cn1ccnc1C(=O)/C=C/c1ccc(CC(=O)Nc2ccc(Cl)cc2)cc1,10.8% (inactive)
7,CN[C@@H](C)C(=O)N[C@H]1CCS[C@H]2CC(C)(C)[C@@H](C(=O)N[C@H]3c4ccccc4C[C@H]3OCC#CC#CCO[C@@H]3Cc4ccccc4[C@@H]3NC(=O)[C@H]3N4C(=O)[C@@H](NC(=O)[C@H](C)NC)CCS[C@H]4CC3(C)C)N2C1=O,109% (inactive)
8,N#Cc1c(-c2ccccc2)nc2c(c(-c3ccccc3)nn2-c2ccccc2)c1-c1ccc(O)cc1,70.5% (inactive)
9,OC(c1cccc(C(F)(F)F)c1)c1cnccc1NC1CCCCC1 (stereo not given),79.1% (inactive)
10,CNC(=O)c1cncc(Cn2nc(C)c(NC(=O)c3ccc(COc4ccc(C(F)(F)F)cc4C)cc3)c2C)c1,96.4% (inactive)
11,C[C@H]1[C@H]2[C@H]3CC[C@@H]4[C@@]5(C)CC[C@H](O)C(C)(C)[C@@H]5CC[C@@]4(C)[C@]3(C)CC[C@]23CO[C@]1(C)[C@@H](C(=O)/C=C\c1ccco1)C3,95.3% (inactive)
12,Cc1cccc(NC(=O)Nc2ccc(-n3cnc4cc(-c5ccc(O)cc5)ccc43)cc2)c1,39.5% (inactive)
13,N/C(=N\C(N)=N\c1nc2ccccc2s1)c1cnccn1,61.7% (inactive)
14,CCOc1ccc(/C=N/Nc2cc(C)nc3ccc(Br)cc23)cc1,81.8% (inactive)
15,CCCCCN1C=C/C(=C\C(=O)N(C)c2ccc(OC(F)(F)F)cc2)c2ccccc21,105% (inactive)
16,COc1cc(C2C3CC4CCCC[C@H]4N3[C@@]3(C(=O)Nc4cc(Cl)ccc43)C2C(=O)c2nc3ccccc3[nH]2)cc(OC)c1OC (stereo not given in full),66.8% (inactive)
17,CCCCC[n+]1ccc(SCC(=O)N(C)c2ccc(Oc3ccccc3)cc2)c2ccccc21,104% (inactive)
18,CC1(C)CC[C@]23CC[C@]4(C)[C@H](CC[C@@H]5[C@@]6(C)CCCNC(C)(C)[C@@H]6CC[C@]54C)[C@H]2[C@H]1OC3,-19.6% (active)
19,O=C1Nc2cc(-c3ccc(NC(=O)C4CC4)cc3)ccc2/C1=C/c1ccc[nH]1,106% (inactive)
20,O=C(C[n+]1cccc2ccccc21)c1ccc(O)c(O)c1,75.4% (inactive)
